Data: PubChem BioAssay AID1347418 (Sanford-Burnham Center for Chemical Genomics, 2020)
About 750 (58%) of roughly 1,300 compounds were called active. The list shows a part of the results. Values without a mark were called inactive.

What follows are molecules tested against Sulfhydryl oxidase 1 (Homo sapiens) (UniProt O00391) (assay: QSOX1 enzyme inhibitors, primary screen, biochemical, ROS-Glo H2O2 luminescence, HTS (AID 1347418)). Settings: recombinant QSOX1, ROS-Glo H2O2 luminescence; at 12.5 µM; active compounds read high; active = any value above zero.
Chain of Sulfhydryl oxidase 1 (Homo sapiens) (O00391 whole entry, looked up): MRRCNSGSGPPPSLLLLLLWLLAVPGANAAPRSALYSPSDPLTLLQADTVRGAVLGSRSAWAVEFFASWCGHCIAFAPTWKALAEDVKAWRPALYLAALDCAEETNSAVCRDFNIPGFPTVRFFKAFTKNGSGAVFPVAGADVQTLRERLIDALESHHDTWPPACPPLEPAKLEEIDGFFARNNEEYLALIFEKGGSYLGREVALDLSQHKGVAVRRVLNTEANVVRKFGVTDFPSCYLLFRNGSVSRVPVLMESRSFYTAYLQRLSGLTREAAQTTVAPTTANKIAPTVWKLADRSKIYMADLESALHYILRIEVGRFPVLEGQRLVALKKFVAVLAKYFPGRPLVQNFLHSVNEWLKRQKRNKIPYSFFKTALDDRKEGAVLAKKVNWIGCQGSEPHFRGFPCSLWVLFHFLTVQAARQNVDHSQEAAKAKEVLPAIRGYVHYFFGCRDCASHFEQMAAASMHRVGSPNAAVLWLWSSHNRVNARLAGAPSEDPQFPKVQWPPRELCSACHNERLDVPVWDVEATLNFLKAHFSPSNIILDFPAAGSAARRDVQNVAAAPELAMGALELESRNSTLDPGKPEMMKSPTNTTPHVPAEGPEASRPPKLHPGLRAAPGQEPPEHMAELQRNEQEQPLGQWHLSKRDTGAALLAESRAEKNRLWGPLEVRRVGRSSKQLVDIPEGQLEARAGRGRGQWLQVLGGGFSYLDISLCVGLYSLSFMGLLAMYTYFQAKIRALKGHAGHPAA
For `CN(C)CCCc1cc(C(=O)Nc2ccc(-c3ccncc3)cc2)ccc1O`, the inhibition was 2.5% (active).
`CC(C)NCC(O)COc1ccc(CCOCC2CC2)cc1` (configuration not stated) gave an inhibition of -0.5%.
`OCCN(CCO)c1nc(N2CCCCC2)c2nc(N(CCO)CCO)nc(N3CCCCC3)c2n1` was tested, and the inhibition was 46.4% (active).
`N#C/C(=C\c1ccc(O)c(O)c1)C(=O)c1ccc(O)c(O)c1` was tested, and the inhibition was 17.4% (active).
With `[N-]=[N+]=Nc1ccc(C(=O)CSC[C@H](NC(=O)CC[C@H](N)C(=O)O)C(=O)NCC(=O)O)cc1` the inhibition was 6.8% (active).
With `Cc1cccc(/C=C/c2ccccc2)n1` the inhibition was 13.7% (active).
`CCCC(=O)NCCc1c2n(c3ccc(OC)cc13)CCCc1ccccc1-2` was tested, and the inhibition was 15% (active).
For `CC(C(=O)O)c1cccc(C(=O)c2ccccc2)c1` (configuration not stated), the inhibition was -2.4%.
Molecule `Cc1nc2c([nH]1)c(=O)n(C)c(=O)n2Cc1ccco1` has an inhibition of -1.4%.
In the case of `Cn1ncc(S(=O)(=O)Cc2ccccc2)c(Br)c1=O`, the inhibition is reported as -5.4%.
With `NCC(O)(CS(=O)(=O)O)c1ccc(Cl)cc1` (configuration not stated) the inhibition was 7.3% (active).
`CCCCCCCCCCCCCCCCCCOC[C@H](COP(=O)([O-])OCC[N+](C)(C)C)OC` was tested, and the inhibition was 3.3% (active).
With `CC(N)C1CCC(C(=O)Nc2ccncc2)CC1` (configuration not stated) the inhibition was 4.4% (active).
In the case of `CN1C2CC(OC(=O)[C@H](CO)c3ccccc3)CC1C1OC12` (some centres not stated), the inhibition is reported as -3.1%.
`N=c1ccn2c(n1)OC1C(O)[C@@H](CO)O[C@H]12` (some centres not stated) was tested, and the inhibition was 7.2% (active).
With `N=C(N)c1ccccc1` the inhibition was -3.7%.
In the case of `NC12CC3CC(CC(C3)C1)C2`, the inhibition is reported as -0.1%.
With `COc1cc2c(cc1O)CC[C@@H]1[C@@H]2CC[C@]2(C)[C@@H](O)CC[C@@H]12` the inhibition was 36% (active).
`NC(=O)N1c2ccccc2C=Cc2ccccc21` showed an inhibition of -1.4%.
With `CC(=O)NCCc1c[nH]c2ccc(O)cc12` the inhibition was 27.5% (active).
For `O=C1C2C=CC=CC2=NC(=S)N1CCN1CCC(=C(c2ccc(F)cc2)c2ccc(F)cc2)CC1` (configuration not stated), the inhibition was 4.4% (active).
`COc1ccc2c(c1)c(CC(=O)O)c(C)n2Cc1ccc(Cl)cc1` gave an inhibition of -5.1%.
For `O=C(/C=C/c1ccc(O)c(O)c1)OCCc1ccccc1`, the inhibition was 19.7% (active).
With `CC(=O)[C@@]1(O)CC[C@H]2[C@@H]3CCC4=CC(=O)CC[C@]4(C)[C@H]3CC[C@@]21C` the inhibition was -1%.
With `CCCn1c(=O)[nH]c(=O)c2[nH]cnc21` the inhibition was -1.8%.
With `O=C1NC(=O)C(c2ccccc2[N+](=O)[O-])=C1Nc1ccc(O)c(Cl)c1` the inhibition was 35.4% (active).
For `Cc1[nH]c(=O)c(C#N)cc1-c1ccncc1`, the inhibition was -3.2%.
With `NC(=O)c1ccccc1` the inhibition was 7.2% (active).
Molecule `COc1ccc(C(=O)NCc2cccnc2)cc1C(=O)NCc1cccnc1` has an inhibition of -2.9%.
In the case of `CCCCCCCCCCCCCCC[C@H](O)[C@H](N)CO`, the inhibition is reported as 7.8% (active).
`C[C@H]1c2cccc(O)c2C(O)=C2C(=O)[C@]3(O)C(O)=C(C(N)=O)C(=O)[C@@H](N(C)C)[C@@H]3[C@@H](O)[C@@H]21` gave an inhibition of -1.5%.
`CN(C)CCCO[C@@H]1[C@H]2OC(C)(C)O[C@H]2O[C@@H]1C(O)CO` (some centres not stated) was tested, and the inhibition was 1.3% (active).
In the case of `C=CCN1CCc2c(cc(O)c(O)c2Cl)C(c2ccccc2)C1` (configuration not stated), the inhibition is reported as 31.6% (active).
In the case of `CN(C)CCCN1c2ccccc2Sc2ccccc21`, the inhibition is reported as 46.3% (active).
`O=c1cc(O)cc(/C=C/c2ccc(O)c(O)c2)o1` was tested, and the inhibition was 30.2% (active).
In the case of `Cc1cccc(C)c1NC(=O)C(C)N` (configuration not stated), the inhibition is reported as 8% (active).
`O=C1c2c(O)ccc(O)c2C(=O)c2c(NCCNCCO)ccc(NCCNCCO)c21` was tested, and the inhibition was 42% (active).
With `Oc1cc(O)cc(/C=C/c2ccc(O)c(O)c2)c1` the inhibition was 44% (active).
`NC(N)=N/N=C/c1c(Cl)cccc1Cl` gave an inhibition of -2.6%.
For `Nc1ncnc2c1c(I)cn2[C@@H]1C[C@H](N)[C@@H](O)[C@H]1O`, the inhibition was 2.7% (active).
In the case of `CCCCCCCC/C=C\CCCCCCCC(=O)NCc1ccc(O)c(OC)c1`, the inhibition is reported as -4.3%.
In the case of `COc1cc2c(CCNC(C)=O)c[nH]c2cc1O`, the inhibition is reported as 45.2% (active).
`O=c1oc(Cl)c(Cl)c2ccccc12` gave an inhibition of -1.8%.
`CC(=O)O[C@H]1Cc2ccccc2N(C(N)=O)c2ccccc21` was tested, and the inhibition was 0.3% (active).
With `N#Cc1cc2nc(O)c(O)nc2cc1[N+](=O)[O-]` the inhibition was 0.9% (active).
In the case of `CCSC(=N)N`, the inhibition is reported as 0.7% (active).
In the case of `CC(C)(Sc1ccc(CCN(CCCCC2CCCCC2)C(=O)NC2CCCCC2)cc1)C(=O)O`, the inhibition is reported as 0.8% (active).
In the case of `CO[C@@]1(NC(=O)CSCC#N)C(=O)N2C(C(=O)O)=C(CSc3nnnn3C)CS[C@@H]21`, the inhibition is reported as 0.7% (active).
For `CCCCNC(=O)NS(=O)(=O)c1ccc(C)cc1`, the inhibition was -6.3%.
`NO` gave an inhibition of -19.9%.
For `CNCCCC12CCC(c3ccccc31)c1ccccc12`, the inhibition was -2.7%.
`O=C(O)c1cc(=O)c2ccccc2[nH]1` was tested, and the inhibition was 5.6% (active).
In the case of `OC[C@H]1O[C@@H](n2cnc3c(NC4CCCCC4)ncnc32)[C@H](O)[C@@H]1O`, the inhibition is reported as 4.8% (active).
For `NCCCC(=O)O`, the inhibition was -4%.
With `CCCCCCCCCC[Si](C)(C)CCC(=O)NC(Cc1ccc(C)cc1)c1ccccc1` (configuration not stated) the inhibition was 0.6% (active).
With `S=C([S-])OC1CC2C[C+]1C1CCCC21` (configuration not stated) the inhibition was -1.8%.
In the case of `COc1cccc2c1[C@@H]1CN(CCCCn3c(=O)[nH]c4c(sc5ncc(-c6ccccc6)nc54)c3=O)C[C@@H]1CO2`, the inhibition is reported as -1.5%.
With `CC(=O)CCCCn1c(=O)c2c(ncn2C)n(C)c1=O` the inhibition was 5.8% (active).
`Cc1cccc(-c2[nH]c(C(C)(C)C)nc2-c2ccc3nccnc3c2)n1` was tested, and the inhibition was 6% (active).
`COc1ccc(CCn2nnnc2C2(c3ccc(C)cc3)CC2)cc1` was tested, and the inhibition was 0.5% (active).
Work on `CC(C)Cc1ccc([C@H](C)C(=O)O)cc1` yielded an inhibition of -0.6%.
With `CC#CCOC(=O)c1c(C)nc2sc3c(c2c1N)CCC(O)C3` (configuration not stated) the inhibition was 1.6% (active).
For `N#CC(C#N)=C(N)/C(C#N)=C/c1ccc(O)cc1`, the inhibition was 11.6% (active).
In the case of `CNC1(C)C2CCC(C2)C1(C)C` (configuration not stated), the inhibition is reported as -2%.
`Cc1nnc(SCC2=C(C(=O)O)N3C(=O)[C@@H](NC(=O)Cn4cnnn4)[C@H]3SC2)s1` gave an inhibition of -3.9%.
With `COC1(C2=NCCN2)COc2ccccc2O1` (configuration not stated) the inhibition was 3.2% (active).
For `COc1ccc2cc([C@H](C)C(=O)O)ccc2c1`, the inhibition was -0.6%.
